Test results taken from PubChem BioAssay (Tox21).
Where “and” joins values, the source holds several entries; their conditions need not be identical. Equal entries are not always repeated. Results filed as inconclusive are left out. More than one record can exist for a structure, and the calls need not agree. Calls of active or inactive are those of the source. Unless noted, the call rests on the fitted dose curve; in most records, active means well fitted curve in the direction sought with a large enough effect in the repeat runs; inconclusive means weak or mixed curves; inactive means no such curve, though single readings can be large; an effect the other way counts as inactive or inconclusive.

What was measured:
[1] = qHTS assay to identify small molecule agonists of the estrogen receptor alpha (ER-alpha) signaling pathway in the presence of an antagonist - cell viability counter screen (AID 1259386);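 further: cells exposed to compounds for 22 h at 37 °C before the viability read; nearly all actives have a fitted effect of over 30% in size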; further: potency means the concentration at half of the fitted maximal effect
How it was run: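 Read-out: CellTiter-Fluor fluorescence after 1hr reagent incubation, measured in the same wells as the luciferase readout. VM7Luc4E2 cells were exposed to 15 compound concentrations with 10.0nM ICI-182,780 for 22hr at 37C.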

[2] = target: Progesterone receptor (Homo sapiens) (UniProt P06401); assay: qHTS assay to identify small molecule agonists of the progesterone receptor (PR) signaling pathway (AID 1346784; calls by dose curve; further: nearly all actives have a fitted effect of over 30% in size)
Sequence of Progesterone receptor (Homo sapiens) (P06401 whole entry, looked up): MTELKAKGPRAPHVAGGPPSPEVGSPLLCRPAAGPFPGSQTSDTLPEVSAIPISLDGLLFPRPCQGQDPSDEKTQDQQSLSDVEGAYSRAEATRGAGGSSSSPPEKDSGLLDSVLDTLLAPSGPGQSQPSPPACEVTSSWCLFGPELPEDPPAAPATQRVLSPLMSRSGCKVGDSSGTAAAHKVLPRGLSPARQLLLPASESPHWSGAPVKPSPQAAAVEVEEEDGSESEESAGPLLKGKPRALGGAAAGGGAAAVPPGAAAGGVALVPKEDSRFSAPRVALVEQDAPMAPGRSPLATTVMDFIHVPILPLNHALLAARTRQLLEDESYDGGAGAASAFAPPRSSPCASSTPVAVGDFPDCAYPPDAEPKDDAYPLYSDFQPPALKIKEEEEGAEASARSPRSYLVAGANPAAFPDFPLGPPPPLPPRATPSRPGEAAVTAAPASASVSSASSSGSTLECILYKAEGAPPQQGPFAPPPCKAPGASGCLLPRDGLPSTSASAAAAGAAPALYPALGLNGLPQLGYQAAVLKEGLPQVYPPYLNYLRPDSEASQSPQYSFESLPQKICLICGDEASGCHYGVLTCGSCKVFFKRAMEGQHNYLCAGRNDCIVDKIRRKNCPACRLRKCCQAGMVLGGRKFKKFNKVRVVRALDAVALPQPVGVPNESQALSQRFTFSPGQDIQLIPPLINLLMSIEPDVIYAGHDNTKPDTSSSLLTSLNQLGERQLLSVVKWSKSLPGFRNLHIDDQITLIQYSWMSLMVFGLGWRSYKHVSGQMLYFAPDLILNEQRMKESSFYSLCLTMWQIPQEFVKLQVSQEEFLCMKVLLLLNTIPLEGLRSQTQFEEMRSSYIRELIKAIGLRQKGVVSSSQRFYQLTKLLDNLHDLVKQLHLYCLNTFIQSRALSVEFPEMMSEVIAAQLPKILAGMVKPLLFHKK
How it was run: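 Agonist qHTS: compounds pinned onto 3,000 PR-UAS-bla HEK 293T cells per well in charcoal-stripped serum medium, 16hr at 37C, then beta-lactamase activity measured by LiveBLAzer FRET fluorescence after 2 hours at room temperature.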

[3] = target: Progesterone receptor (Homo sapiens) (UniProt P06401); assay: qHTS assay to identify small molecule antagonists of the progesterone receptor (PR) signaling pathway (AID 1346795; active means well fitted inhibition curve with a large enough effect in the signal ratio in the repeat runs, not every such curve was filed as active; the % refers to the signal ratio; further: potency means the concentration at half of the fitted maximal effect)
How it was run: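 Antagonist mode with agonist R5020 at 1 nM final and 16 hr incubation at 37C. Reporter was beta-lactamase driven by UAS in HEK293T (PR-UAS-bla), 2% charcoal-stripped serum; signal from LiveBLAzer FRET substrate, 2 hr at room temperature.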

[4] = qHTS assay to identify small molecule antagonists of the progesterone receptor (PR) signaling pathway - cell viability counter screen (AID 1346798); further: nearly all actives have a fitted effect of over 50% in size; further: potency means the concentration at half of the fitted maximal effect
How it was run: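 Cytotoxicity read as CellTiter-Glo luminescence (30 min, room temperature) in the same wells as the beta-lactamase readout. HEK293T PR-UAS-bla cells in charcoal-stripped 2% FBS received compound and R5020, then 16 h at 37C, 5% CO2.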

[5] = qHTS assay to identify small molecule agonists of the progesterone receptor (PR) signaling pathway - cell viability counter screen (AID 1346799; calls by dose curve; further: nearly all actives have a fitted effect of over 45% in size; further: potency means the concentration at half of the fitted maximal effect)
How it was run: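 Cytotoxicity measured by CellTiter-Glo luminescence (30 min, RT) in the same wells as the PR beta-lactamase agonist read. Those HEK293T cells had 16 h compound treatment at 37 C in 2% charcoal-stripped FBS medium.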

[6] = qHTS assay to identify small molecule antagonists of the TGF-beta/Smad signaling pathway - cell viability counter screen (AID 1346824); further: nearly all actives have a fitted effect of over 50% in size; further: potency means the concentration at half of the fitted maximal effect
How it was run: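 Cytotoxicity counter-screen run in the same wells as the beta-lactamase Smad reporter read: CellTiter-Glo luminescence after 30 min at room temperature. HEK 293T SBE-bla cells had 5 hr compound exposure at 37 C with TGF-beta1 (0.25 ng/mL stock).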

[7] = qHTS assay to identify small molecule agonists of the TGF-beta/Smad signaling pathway - cell viability counter screen (AID 1346829); further: nearly all actives have a fitted effect of over 45% in size; further: potency means the concentration at half of the fitted maximal effect
How it was run: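 CellTiter-Glo luminescence readout; SBE-bla HEK 293T cells, overnight plating, compound 5 hr at 37 C/5% CO2, then bla substrate 2 hr RT, then CellTiter-Glo 30 min RT.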

[8] = qHTS assay to identify small molecule agonists of the TGF-beta/Smad signaling pathway (AID 1346859; active means well fitted activation curve with a large enough effect in the signal ratio in the repeat runs, not every such curve was filed as active; the % refers to the signal ratio; further: series mostly up to about 77 µM)
How it was run: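 Fluorescence (ex 405 nm; em 460 and 530 nm) was read 2 h after LiveBLAzer FRET substrate at RT. The preceding compound treatment of overnight-plated SBE-bla HEK293T cells lasted 5 h at 37 C.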

[9] = Human pregnane X receptor (PXR) small molecule agonists, qHTS cell viability counter screen (AID 1346977); further: nearly all actives have a fitted effect of over 50% in size; further: potency means the concentration at half of the fitted maximal effect
How it was run: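 Same-well viability read: CellTiter-Fluor added after 23 hr compound exposure, fluorescence measured 1 hr later. Cells were PXR-Luc HepG2 seeded at 2,000/well in 5% charcoal-stripped FBS medium, rested 5 hr before dosing at 37 C.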

[10] = Caspase-3/7 induction in HepG2 cells by small molecules, qHTS assay (AID 1346978); further: nearly all actives have a fitted effect of over 15% in size; further: potency means the concentration at half of the fitted maximal effect
How it was run: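 Caspase-3/7 induction was measured by Caspase-Glo 3/7 luminescence (30 min, room temperature) after a 17 hr compound exposure of wild-type HepG2 cells seeded at 2,000 per well and pre-incubated 5 hr.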

[11] = Caspase-3/7 induction in CHO-K1 cells by small molecules, qHTS cell viability counter screen (AID 1346979); further: nearly all actives have a fitted effect of over 35% in size; further: potency means the concentration at half of the fitted maximal effect
How it was run: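 Cytotoxicity counter screen: CellTiter-Fluor added to compound-treated wild-type CHO-K1 cells at 16 h (37C, 5% CO2), fluorescence measured 1 h later; same wells as caspase-3/7 measurement.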

[12] = Caspase-3/7 induction in CHO-K1 cells by small molecules, qHTS assay (AID 1346980); further: nearly all actives have a fitted effect of over 15% in size
How it was run: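 Luminescent Caspase-Glo 3/7 read (30min, room temperature) quantified apoptosis induction. Cells were wild-type CHO-K1, treated with compound for 17hr at 37 C and 5% CO2.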

[13] = Caspase-3/7 induction in HepG2 cells by small molecules, qHTS cell viability counter screen (AID 1346981); further: nearly all actives have a fitted effect of over 30% in size; further: potency means the concentration at half of the fitted maximal effect
How it was run: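 Fluorescence read-out of live-cell protease activity (CellTiter-Fluor) after 1 hr with reagent. This was measured in the same wells as the caspase-3/7 luminescence, on HepG2 cells exposed to DMSO-dissolved compounds for 16 hr at 37 C.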

[14] = target: Nuclear receptor subfamily 1 group I member 2 (Homo sapiens) (UniProt O75469); assay: Human pregnane X receptor (PXR) small molecule agonists, qHTS assay (AID 1346982); further: nearly all actives have a fitted effect of over 35% in size; further: potency means the concentration at half of the fitted maximal effect
Sequence of Nuclear receptor subfamily 1 group I member 2 (Homo sapiens) (O75469 whole entry, looked up): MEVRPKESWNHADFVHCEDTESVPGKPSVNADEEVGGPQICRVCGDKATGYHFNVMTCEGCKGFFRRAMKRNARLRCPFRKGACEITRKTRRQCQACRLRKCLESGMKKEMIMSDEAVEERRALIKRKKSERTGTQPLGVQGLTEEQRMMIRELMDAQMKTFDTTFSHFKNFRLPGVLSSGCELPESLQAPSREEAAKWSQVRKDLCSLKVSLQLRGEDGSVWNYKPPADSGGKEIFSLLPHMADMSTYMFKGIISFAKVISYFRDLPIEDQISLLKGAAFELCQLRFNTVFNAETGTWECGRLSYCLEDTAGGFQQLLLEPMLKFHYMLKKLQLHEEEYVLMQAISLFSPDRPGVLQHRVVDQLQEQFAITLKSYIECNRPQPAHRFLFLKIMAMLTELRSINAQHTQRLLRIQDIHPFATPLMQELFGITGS
How it was run: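 HepG2 PXR-Luc reporter line, 5% charcoal-stripped FBS; 5 hr pre-incubation, compound (DMSO) 24 hr at 37 C/5% CO2; ONE-Glo 30 min RT; luminescence read-out.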

[15] = target: Acetylcholinesterase (Homo sapiens) (UniProt P22303); assay: Acetylcholinesterase (AChE) small molecule antagonists: colormetric cell-based qHTS assay (AID 1347395; calls by dose curve; further: nearly all actives have a fitted effect of over 30% in size; further: potency means the concentration at half of the fitted maximal effect)
Sequence of Acetylcholinesterase (Homo sapiens) (P22303 whole entry, looked up): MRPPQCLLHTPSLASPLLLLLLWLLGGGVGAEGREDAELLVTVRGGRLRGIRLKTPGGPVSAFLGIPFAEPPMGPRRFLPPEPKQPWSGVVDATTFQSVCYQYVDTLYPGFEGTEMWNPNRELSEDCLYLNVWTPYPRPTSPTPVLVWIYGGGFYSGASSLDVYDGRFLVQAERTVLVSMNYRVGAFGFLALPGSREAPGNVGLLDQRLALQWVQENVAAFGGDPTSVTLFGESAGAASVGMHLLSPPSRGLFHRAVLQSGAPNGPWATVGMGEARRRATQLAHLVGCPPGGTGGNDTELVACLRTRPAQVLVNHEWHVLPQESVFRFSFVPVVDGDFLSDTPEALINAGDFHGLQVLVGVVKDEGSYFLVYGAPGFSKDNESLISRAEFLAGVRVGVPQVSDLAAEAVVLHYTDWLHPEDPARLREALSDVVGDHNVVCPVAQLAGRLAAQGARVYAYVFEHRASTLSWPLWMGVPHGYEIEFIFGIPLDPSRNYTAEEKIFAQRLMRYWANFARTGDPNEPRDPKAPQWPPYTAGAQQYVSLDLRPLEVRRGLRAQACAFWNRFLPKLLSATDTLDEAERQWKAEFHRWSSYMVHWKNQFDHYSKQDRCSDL
How it was run: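 Colorimetric readout: DTNB quantifies thiocholine from acetylthiocholine hydrolysed by endogenous AChE of SH-SY5Y cells (2,000/well, plated overnight). Compound pretreatment 30 min, substrate incubation 90 min, both 37 C.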

[16] = target: Thyrotropin-releasing hormone receptor (Homo sapiens) (UniProt P34981); assay: qHTS assay to identify small molecule antagonists of the thyrotropin-releasing hormone receptor (TRHR) signaling pathway (AID 1346877; active means well fitted inhibition curve with a large enough effect in the repeat runs, not every such curve was filed as active; further: potency means the concentration at half of the fitted maximal effect)
Sequence of Thyrotropin-releasing hormone receptor (Homo sapiens) (P34981 whole entry, looked up): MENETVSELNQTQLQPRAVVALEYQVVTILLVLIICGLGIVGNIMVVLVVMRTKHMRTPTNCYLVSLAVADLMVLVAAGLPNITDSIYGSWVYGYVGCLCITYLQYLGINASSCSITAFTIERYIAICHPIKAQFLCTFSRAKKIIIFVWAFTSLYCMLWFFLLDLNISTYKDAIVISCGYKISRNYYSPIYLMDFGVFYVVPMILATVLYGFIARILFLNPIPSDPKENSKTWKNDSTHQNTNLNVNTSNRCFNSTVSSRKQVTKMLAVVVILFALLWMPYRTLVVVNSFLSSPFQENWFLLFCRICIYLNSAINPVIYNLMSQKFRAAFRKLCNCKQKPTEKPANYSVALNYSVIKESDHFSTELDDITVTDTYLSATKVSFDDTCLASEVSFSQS
How it was run: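 HEK293/TRHR cells, 18 h, 37 °C; Ca2+ dye 2 h; cpd 5 min RT; TRH 1 nM final; fluorescence read 3 min, 1 s intervals; 15 concs, triplicate.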

[17] = target: Thyrotropin-releasing hormone receptor (Homo sapiens) (UniProt P34981); assay: qHTS assay to identify small molecule agonists of the thyrotropin-releasing hormone receptor (TRHR) signaling pathway (AID 1346891; calls by dose curve; further: series mostly up to about 58 µM)
How it was run: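 Agonist-mode intracellular calcium readout: kinetic fluorescence over 3 min at 1 s intervals after compound addition to TRHR-HEK293 cells (18 h seeded, 2 h dye-loaded at 37 C). Fifteen concentrations, triplicates.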

[18] = target: Nuclear receptor subfamily 1 group I member 2 (Rattus norvegicus) (UniProt Q9R1A7); assay: Rat pregnane X receptor (rPXR) activation by small molecules, qHTS assay (AID 1346983); conditions: rPXR luciferase reporter cells, One-Glo luminescence, 24 h; stronger effect = higher value; further: nearly all actives have a fitted effect of over 20% in size
Sequence of Nuclear receptor subfamily 1 group I member 2 (Rattus norvegicus) (Q9R1A7 whole entry, looked up): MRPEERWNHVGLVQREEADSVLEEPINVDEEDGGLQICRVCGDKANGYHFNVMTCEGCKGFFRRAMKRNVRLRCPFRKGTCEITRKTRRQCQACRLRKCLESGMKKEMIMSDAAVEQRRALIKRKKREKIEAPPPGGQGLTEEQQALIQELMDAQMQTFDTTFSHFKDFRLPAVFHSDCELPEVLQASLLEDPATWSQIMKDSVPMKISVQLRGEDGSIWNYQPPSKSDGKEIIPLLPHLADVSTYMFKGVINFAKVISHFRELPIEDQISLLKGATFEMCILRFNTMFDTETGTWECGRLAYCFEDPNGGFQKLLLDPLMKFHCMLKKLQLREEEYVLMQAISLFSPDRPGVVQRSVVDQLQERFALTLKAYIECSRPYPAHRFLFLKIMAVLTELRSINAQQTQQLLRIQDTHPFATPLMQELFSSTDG
How it was run: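 Luminescent readout (One-Glo luciferase, 30 min room temperature) followed 24 hr compound treatment at 37 C of rPXR cells plated 2,000 per well and preincubated 5hr; qHTS format with compounds delivered in DMSO.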

[19] = target: Nuclear receptor subfamily 1 group I member 2 (Homo sapiens) (UniProt O75469); assay: CYP3A4 induction through human pregnane X receptor (PXR) by small molecules, qHTS assay (AID 1346984); further: nearly all actives have a fitted effect of over 40% in size
How it was run: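 HepG2-derived DPX-2 line carrying PXR plus a CYP3A4-promoter luciferase reporter; cells plated 5 hr, compound-exposed 24 hr at 37C. CYP3A4 activity probed with 3uM (final) Luciferin-IPA for 3hr, then luciferase read after One-Glo.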

[20] = target: Nuclear receptor subfamily 1 group I member 2 (Homo sapiens) (UniProt O75469); assay: Human pregnane X receptor (PXR) activation by small molecules, qHTS assay (AID 1346985); further: nearly all actives have a fitted effect of over 40% in size
How it was run: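 DPX-2 cells (HepG2 co-transfected with a PXR response element and a CYP3A4-promoter luciferase construct) were seeded at 2,000 per well, rested 5 hr at 37C, then exposed to DMSO-dissolved compounds for 24 hr. Activation was read as luciferase luminescence.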
On the % scale 0 is the no-effect control and ±100 the full control effect.

Nc1ncn[nH]1
inactive: Potency [1] | Potency [2] | Potency [3] | Potency [4] | Potency [5] | Potency [6] | Potency [7] | Potency [8] | Potency [9] | Potency [10] | Potency [11] | Potency [12] | Potency [13] | Potency [14] | Potency [15]

[Cl-].[Cl-].[Cl-].[Fe+3]
inactive: Potency [1] | Potency [2] | Potency [3] | Potency [4] | Potency [5] | Potency [6] | Potency [7] | Potency [8] | Potency [9] | Potency [10] | Potency [11] | Potency [12] | Potency [13]

Cc1ccc([N+](=O)[O-])cc1
inactive: Potency [1] | Potency [2] | Potency [3] | Potency [4] | Potency [5] | Potency [6] | Potency [7] | Potency [8] | Potency [16] | outcome [17] | Potency [9] | Potency [10] | Potency [11] | Potency [12] | Potency [13] | Potency [15]

CCOP(=S)(OCC)OP(=S)(OCC)OCC
inactive: Potency [1] | Potency [2] | Potency [3] | Potency [4] | Potency [5] | Potency [6] | Potency [7] | Potency [8] | Potency [16] | outcome [17] | Potency [9] | Potency [10] | Potency [11] | Potency [12] | Potency [13]
active: Potency [15] 8.18 µM and 5.03 µM

CNC(=O)CSP(=S)(OC)OC
14.1 µM (active) and inactive: Potency [11]
inactive: Potency [1] | Potency [2] | Potency [3] | Potency [4] | Potency [5] | Potency [6] | Potency [7] | Potency [8] | Potency [16] | outcome [17] | Potency [9] | Potency [10] | Potency [12] | Potency [13] | Potency [15]

CC(C)COC(=O)c1ccccc1C(=O)OCC(C)C
inactive: Potency [1] | Potency [2] | Potency [3] | Potency [4] | Potency [5] | Potency [6] | Potency [7] | Potency [8] | Potency [16] | outcome [17] | Potency [9] | Potency [10] | Potency [11] | Potency [12] | Potency [13] | Potency [15]

COP(=S)(OC)Oc1ccc(S(=O)(=O)N(C)C)cc1
34.4 µM (active) and inactive: Potency [14]
active: Potency [15] 39.9 µM
inactive: Potency [1] | Potency [2] | Potency [3] | Potency [4] | Potency [5] | Potency [6] | Potency [7] | Potency [8] | Potency [9] | Potency [10] | Potency [11] | Potency [12] | Potency [13] | max activation [18] -2.31% | Potency [19] | outcome [20]

CCNc1nc(Cl)nc(NC(C)(C)C#N)n1
inactive: Potency [1] | Potency [2] | Potency [3] | Potency [4] | Potency [5] | Potency [6] | Potency [7] | Potency [8] | Potency [9] | Potency [10] | Potency [11] | Potency [12] | Potency [13] | Potency [15]
active: Potency [14] 61.1 µM

O=NN1CCOCC1
inactive: Potency [1] | Potency [2] | Potency [3] | Potency [4] | Potency [5] | Potency [6] | Potency [7] | Potency [8] | Potency [16] | outcome [17] | Potency [9] | Potency [10] | Potency [11] | Potency [12] | Potency [13] | Potency [15]

CCCCCCCCCc1ccc(O)cc1
inactive: Potency [1] | Potency [2] | Potency [4] | Potency [5] | Potency [6] | Potency [7] | Potency [8] | Potency [16] | outcome [17] | Potency [15]
active: Potency [3] 27.6 µM and 61.1 µM | Potency [9] 61.1 µM | Potency [10] 61.8 µM and 27.3 µM | Potency [11] 61.8 µM and 54.5 µM | Potency [13] 43.3 µM | Potency [14] 61.8 µM and 61.1 µM

O=C1C(Cl)=C(Cl)C(=O)c2ccccc21
active: Potency [1] 43.4 µM and 61.1 µM | Potency [3] 48.6 µM | Potency [4] 61.3 µM and 61.1 µM | Potency [5] 61.1 µM | Potency [6] 49.1 µM and 49 µM | Potency [7] 49.1 µM and 43.6 µM | Potency [16] 21.4 µM and 21.3 µM | Potency [9] 39.8 µM | Potency [11] 4.34 µM and 9.69 µM | Potency [13] 61.3 µM
inactive: Potency [2] | outcome [17] | Potency [10] | Potency [12] | Potency [14] | Potency [15]
